Reference: PubChem BioAssay (NCI)
Compounds without any hit were thinned out: in the full panel of roughly 79,000, 15% have a hit. Rule as the data show it: active = growth inhibition above about 70%; inactive = the rest.

Experiments:
[1] = NCI Yeast Anticancer Drug Screen. Data for the rad50 strain (AID 155);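 also: 0% = growth of vehicle-only cultures of the same strain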; settings: S. cerevisiae rad50 strain growth inhibition; at 50.0 µM; hits give high values
How it was run: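 Compounds were tested on a yeast strain with an engineered DNA damage repair alteration; the reported value is growth inhibition normalised to vehicle treatment.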

[2] = NCI Yeast Anticancer Drug Screen. Data for the mec2-1 strain (AID 157); settings: S. cerevisiae mec2-1 strain, at 50.0 µM, hits give high values
How it was run: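 Vehicle-treated cultures served as reference for growth inhibition of compound-exposed mec2-1 yeast.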

[3] = NCI Yeast Anticancer Drug Screen. Data for the sgs1 mgt1 strain (AID 161);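 also: 0% = growth of cultures given vehicle only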; settings: S. cerevisiae sgs1 mgt1 strain, at 50.0 µM, hits give high values
How it was run: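 Inhibition of yeast growth, normalised to vehicle-treated controls, is reported for a strain bearing genetic alterations in DNA damage repair.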

[4] = NCI Yeast Anticancer Drug Screen. Data for the cln2 rad14 strain (AID 165);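 also: 0% = growth equal to vehicle treated cultures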; settings: S. cerevisiae cln2 rad14 strain, at 50.0 µM, hits give high values
How it was run: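 Each compound was tested on cln2 rad14 yeast. Inhibition of growth was calculated against vehicle-exposed controls.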

[5] = NCI Yeast Anticancer Drug Screen. Data for the bub3 strain (AID 167); settings: S. cerevisiae bub3 mutant strain, at 50.0 µM, hits give high values
How it was run: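 Growth of a checkpoint-deficient yeast mutant is measured after compound exposure. Values represent inhibition relative to vehicle.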

[6] = NCI Yeast Anticancer Drug Screen. Data for the mlh1 rad18 strain (AID 175); settings: S. cerevisiae mlh1 rad18 strain growth inhibition; at 50.0 µM; hits give high values
How it was run: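 Vehicle-treated cultures served as the reference for growth inhibition in a yeast strain carrying DNA damage repair alterations exposed to each compound.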

Measured: growth inhibition

CCC1(C)NN=C2C(=CC=C3NNC(C)(CC)N32)n2cccc21 (stereo not given)
inactive: [1] 36.9% | [2] 8.8% | [3] -19.1% | [4] 3.5% | [5] -2.65% | [6] 26.4%

CC[O-].CC[O-].O=C([CH-]C(=O)c1cccnc1)c1ccccc1.O=C([CH-]C(=O)c1cccnc1)c1ccccc1.[Ti+4]
inactive: [1] -0.05% | [2] 19.8% | [3] -19.9% | [4] -16.2% | [5] -11.6% | [6] -8.4%

CC1(C)OC2OC(C3CC3)C(O)C2O1 (stereo not given)
inactive: [1] -4.1% | [2] 4.75% | [3] 3% | [4] -36.1% | [5] 11.9% | [6] -1.85%

COCCN1CCC(CO)C1 (stereo not given)
inactive: [1] 4.85% | [2] 11.5% | [3] 20.1% | [4] 2.05% | [5] 11.9% | [6] 10.5%

CC(=O)OCC1OC(Sc2cccc3ccccc23)C(OC(C)=O)C(OC(C)=O)C1OC(C)=O (stereo not given)
inactive: [1] -16.8% | [2] -5.8% | [3] -4.75% | [4] -20.8% | [5] 0% | [6] 3.4%

CC(=O)Nc1ccc2c(c1)C(=O)c1ccccc1-2
inactive: [1] 64.1% | [2] 16.1% | [3] 30.2% | [4] 26.3% | [5] -16.8% | [6] 31.4%

CC(C)(N)CNCC(C)(C)N
inactive: [1] 6.9% | [2] -3.65% | [3] -0.2% | [4] -5.8% | [5] -0.45% | [6] -2.1%

COc1ccc(NC(=O)CC/C(CC(=O)c2ccco2)=N/Nc2ccc([N+](=O)[O-])cc2[N+](=O)[O-])cc1
inactive: [1] 21.4% | [2] -6.8% | [3] -0.05% | [4] 3.1% | [5] 22.1% | [6] 2.95%

CCNCC(=O)Nc1ccc2c(c1)C(=O)c1ccc(NC(=O)CNCC)cc1C2=O
inactive: [1] 20.9% | [2] 28.5% | [3] 29.2% | [4] -4.55% | [5] 3.85% | [6] 50.8%

Nc1ccc2c(c1)Cc1c-2cc(Br)c(N)c1Br
inactive: [1] 4.95% | [2] -6.85% | [3] 9.5% | [4] -39.2% | [5] 1.9% | [6] -6.75%

CC1C2CC(CC2O)C1(C)C (stereo not given)
inactive: [1] 11.3% | [2] 16.6% | [3] 18.1% | [4] 24.4% | [5] 6.3% | [6] 15.9%

COc1ccc(CCNC(=O)Cc2ccccc2CCO)cc1OC
inactive: [1] 13.9% | [2] -6.85% | [3] -29.5% | [4] -3.75% | [5] -43.9% | [6] -20.1%

N#Cc1c(N2CCCC2)ncn(Cc2ccccc2)c1=O
inactive: [1] 0.7% | [2] 12.8% | [3] 0.2% | [4] -30.8% | [5] 7.15% | [6] 4.7%

N#CC(C#N)=C1C=Cc2ccccc2O1
inactive: [1] 27.9% | [2] -1.35% | [3] 0.9% | [4] 5.15% | [5] -1.4% | [6] 43.9%

Brc1cc2ccccc2nc1-c1ccccc1
inactive: [1] -2.3% | [2] -7.95% | [3] 1% | [4] -23.4% | [5] 5.05% | [6] 10.1%

O=C(O)C1C(C(=O)O)C1c1ncnc2nc[nH]c12 (stereo not given)
inactive: [1] -0.95% | [2] -13.7% | [3] -4.95% | [4] -26.8% | [5] -17.8% | [6] 7.4%

CCCCOC(=O)NC(=O)c1cn(CCSCCOC(=O)NCCCCCCNC(=O)OCCSCCn2cc(C(=O)NC(=O)OCCCC)c(=O)[nH]c2=O)c(=O)[nH]c1=O
inactive: [1] -15.2% | [2] -12.5% | [3] -9.55% | [4] 2.15% | [5] -15.9% | [6] -15.4%

CNC(=O)c1ccccc1Sc1ccccc1
inactive: [1] -4.25% | [2] -15.8% | [3] -16.3% | [4] -34.8% | [5] 0.2% | [6] 3.15%

c1ccc(N=C(N2CCCC2)N(CCN2CCCC2)c2ccccc2)cc1
inactive: [1] -39.4% | [2] -58.1% | [3] -36.4% | [4] 1.35% | [5] -14.2% | [6] -28.2%

O=C(NCCCl)Nc1cccc2c1CCC2
inactive: [1] -11.1% | [2] -0.7% | [3] -9.5% | [4] -47.3% | [5] -23.1% | [6] -4.8%
